Test results reported in PubChem BioAssay (NCATS).
Inconclusive results are not listed. A call without a number means that no potency is given here. Active and inactive are the calls of the source. Calls come from the whole dose curve; as a rule, active = well fitted curve in the direction sought with a large enough effect; inconclusive = small, poorly fitted or top-dose-only effect, or another doubt; inactive = no such curve, though single readings can be large; an effect the other way counts as inactive or inconclusive.

Test: NS1 protein of Zika virus - qHTS assay to identify small molecule inhibitors in human HEK 293 cells (AID 1347053); note: nearly all actives have a fitted effect of over 55% in size
Settings: HEK293 ZIKV MR766 infection, NS1 TR-FRET, 24 h; series mostly up to 46.1 µM
Method in brief: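 HEK 293 cells, seeded 20 h at 37 C, were pretreated with compound 1 h, then infected with ZIKV MR766 (MOI = 0.5) for 24 h. NS1 was read by TR-FRET with two anti-NS1 antibodies, normalized to uninfected and infected wells.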
Potency is the fitted concentration of half-maximal effect.

SMILES | Potency
CC(C)[N+](C)(C)CC(O)COc1cccc2ccccc12 (configuration not stated) | inactive
C/C=C/C=N/NC(=O)c1ccncc1 | inactive
OC[C@H]1O[C@@H]2O[C@H]3[C@H](O)[C@@H](O)[C@@H](O[C@H]4[C@H](O)[C@@H](O)[C@@H](O[C@H]5[C@H](O)[C@@H](O)[C@@H](O[C@H]6[C@H](O)[C@@H](O)[C@@H](O[C@H]7[C@H](O)[C@@H](O)[C@@H](O[C@H]8[C@H](O)[C@@H](O)[C@@H](O[C@H]1[C@H](O)[C@H]2O)O[C@@H]8CO)O[C@@H]7CO)O[C@@H]6CO)O[C@@H]5CO)O[C@@H]4CO)O[C@@H]3CO | inactive
CCOCCn1c(N2CCCN(C)CC2)nc2ccccc21 | inactive
Nc1ccc(C(=O)NCC(=O)O)cc1 | inactive
O=S(=O)(O)c1ccc(O)cc1 | inactive
Cc1ncc(CO)c(C=O)c1O | inactive
CC(C)[C@@H]1CC[C@@H](C)CC1=O | inactive
N#CCC(=O)NN | inactive
C=C[C@H]1CN2CC[C@H]1C[C@@H]2[C@@H](O)c1ccnc2ccc(OC)cc12 | inactive
OCc1ccccn1 | inactive
O=C(O)C(Cc1cc(I)c(O)c(I)c1)c1ccccc1 (configuration not stated) | inactive
CC(C)NCC(O)c1ccc2ccccc2c1 (configuration not stated) | inactive
C[N+]1(CC2COC(c3ccccc3)(C3CCCCC3)O2)CCCCC1 (configuration not stated) | inactive
CC(C)Nc1cccnc1N1CCN(C(=O)c2cc3cc(NS(C)(=O)=O)ccc3[nH]2)CC1 | inactive
C=C[C@H]1CN2CC[C@H]1C[C@H]2[C@H](O)c1ccnc2ccc(OC)cc12 | inactive
NC1CCN(c2nc3c(cc2F)c(=O)c(C(=O)O)cn3-c2ccc(F)cc2F)C1 (configuration not stated) | inactive
CC(=C(CCOC(=O)C(C)C)SSC(CCOC(=O)C(C)C)=C(C)N(C=O)Cc1cnc(C)nc1N)N(C=O)Cc1cnc(C)nc1N | inactive

SMILES | Potency
CCN1/C(=C/C=C/c2sc3ccccc3[n+]2CC)Sc2ccccc21 | 3.55 µM (active)
CCN1CCN(C(=O)N[C@@H](C(=O)N[C@@H]2C(=O)N3C(C(=O)O)=C(CSc4nnnn4C)CS[C@H]23)c2ccc(O)cc2)C(=O)C1=O | inactive
CC(=O)OCC1=C(C(=O)O)N2C(=O)[C@@H](NC(=O)CSc3ccncc3)[C@H]2SC1 | inactive
Nc1nc(-c2ccccc2)c(Br)c(=O)[nH]1 | inactive
CC(=O)Nc1ccc(OCC(O)CNC(C)C)cc1 (configuration not stated) | inactive
OCCOCCN1CCN(C2=Nc3ccccc3Sc3ccccc32)CC1 | inactive
CC(O)Cn1cnc2c1c(=O)n(C)c(=O)n2C (configuration not stated) | inactive
N[C@H](C(=O)O)[C@@H](O)c1ccc(O)c(O)c1 | inactive
CCOC(=O)c1c(N)sc2c1CCN(Cc1ccccc1)C2 | inactive
Oc1c(Cl)cc(Cl)c(Cl)c1Cc1c(O)c(Cl)cc(Cl)c1Cl | inactive
C=C[C@@]1(C)CC(=O)[C@]2(O)[C@@]3(C)[C@@H](O)CCC(C)(C)[C@@H]3[C@H](O)[C@H](OC(C)=O)[C@@]2(C)O1 | inactive
CC(=O)Nc1ccc(OC(=O)c2ccccc2OC(C)=O)cc1 | inactive
CC(C)(C)CC(C)(C)c1ccc(O)c(-n2nc3ccccc3n2)c1 | inactive
CN(C)C(=O)Nc1ccc(Cl)c(Cl)c1 | inactive
CC(C)Cc1ccc(CC(=O)O)cc1 | inactive
O=C(O)CCC(=O)Nc1ccc(S(=O)(=O)Nc2nccs2)cc1 | inactive
CNCCc1ccccn1 | inactive
CN1CCC(OC(c2ccccc2)c2ccccc2)CC1 | inactive

Test: qHTS of pediatric cancer cell lines to identify multiple opportunities for drug repurposing: Primary screen for TC32 cells (AID 1347089); note: nearly all actives have a fitted effect of over 60% in size
Settings: TC32 Ewing sarcoma viability, CellTiter-Glo luminescence, 48 h; series mostly up to 45.8 µM
Method in brief: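 qHTS, TC32, 48 h drug treatment, CellTiter-Glo luminescence as a proxy for metabolically active cells; primary top concentration 46 µM (MIPE 11-pt, NPC 8-pt); confirmatory 11-pt.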

SMILES | Potency
CC(C)[N+](C)(C)CC(O)COc1cccc2ccccc12 (configuration not stated) | inactive
C/C=C/C=N/NC(=O)c1ccncc1 | inactive
OC[C@H]1O[C@@H]2O[C@H]3[C@H](O)[C@@H](O)[C@@H](O[C@H]4[C@H](O)[C@@H](O)[C@@H](O[C@H]5[C@H](O)[C@@H](O)[C@@H](O[C@H]6[C@H](O)[C@@H](O)[C@@H](O[C@H]7[C@H](O)[C@@H](O)[C@@H](O[C@H]8[C@H](O)[C@@H](O)[C@@H](O[C@H]1[C@H](O)[C@H]2O)O[C@@H]8CO)O[C@@H]7CO)O[C@@H]6CO)O[C@@H]5CO)O[C@@H]4CO)O[C@@H]3CO | inactive
CCOCCn1c(N2CCCN(C)CC2)nc2ccccc21 | inactive
Nc1ccc(C(=O)NCC(=O)O)cc1 | inactive
O=S(=O)(O)c1ccc(O)cc1 | inactive
Cc1ncc(CO)c(C=O)c1O | inactive
CC(C)[C@@H]1CC[C@@H](C)CC1=O | inactive
N#CCC(=O)NN | inactive
C=C[C@H]1CN2CC[C@H]1C[C@@H]2[C@@H](O)c1ccnc2ccc(OC)cc12 | inactive
OCc1ccccn1 | inactive
O=C(O)C(Cc1cc(I)c(O)c(I)c1)c1ccccc1 (configuration not stated) | inactive
CC(C)NCC(O)c1ccc2ccccc2c1 (configuration not stated) | inactive
C[N+]1(CC2COC(c3ccccc3)(C3CCCCC3)O2)CCCCC1 (configuration not stated) | inactive
CC(C)Nc1cccnc1N1CCN(C(=O)c2cc3cc(NS(C)(=O)=O)ccc3[nH]2)CC1 | inactive
C=C[C@H]1CN2CC[C@H]1C[C@H]2[C@H](O)c1ccnc2ccc(OC)cc12 | inactive
NC1CCN(c2nc3c(cc2F)c(=O)c(C(=O)O)cn3-c2ccc(F)cc2F)C1 (configuration not stated) | inactive
CC(=C(CCOC(=O)C(C)C)SSC(CCOC(=O)C(C)C)=C(C)N(C=O)Cc1cnc(C)nc1N)N(C=O)Cc1cnc(C)nc1N | inactive

SMILES | Potency
CCN1/C(=C/C=C/c2sc3ccccc3[n+]2CC)Sc2ccccc21 | 1.29 µM (active)
CCN1CCN(C(=O)N[C@@H](C(=O)N[C@@H]2C(=O)N3C(C(=O)O)=C(CSc4nnnn4C)CS[C@H]23)c2ccc(O)cc2)C(=O)C1=O | inactive
CC(=O)OCC1=C(C(=O)O)N2C(=O)[C@@H](NC(=O)CSc3ccncc3)[C@H]2SC1 | inactive
Nc1nc(-c2ccccc2)c(Br)c(=O)[nH]1 | inactive
CC(=O)Nc1ccc(OCC(O)CNC(C)C)cc1 (configuration not stated) | inactive
OCCOCCN1CCN(C2=Nc3ccccc3Sc3ccccc32)CC1 | inactive
CC(O)Cn1cnc2c1c(=O)n(C)c(=O)n2C (configuration not stated) | inactive
N[C@H](C(=O)O)[C@@H](O)c1ccc(O)c(O)c1 | inactive
CCOC(=O)c1c(N)sc2c1CCN(Cc1ccccc1)C2 | inactive
Oc1c(Cl)cc(Cl)c(Cl)c1Cc1c(O)c(Cl)cc(Cl)c1Cl | 7.45 µM (active)
C=C[C@@]1(C)CC(=O)[C@]2(O)[C@@]3(C)[C@@H](O)CCC(C)(C)[C@@H]3[C@H](O)[C@H](OC(C)=O)[C@@]2(C)O1 | inactive
CC(=O)Nc1ccc(OC(=O)c2ccccc2OC(C)=O)cc1 | inactive
CC(C)(C)CC(C)(C)c1ccc(O)c(-n2nc3ccccc3n2)c1 | inactive
CN(C)C(=O)Nc1ccc(Cl)c(Cl)c1 | inactive
CC(C)Cc1ccc(CC(=O)O)cc1 | inactive
O=C(O)CCC(=O)Nc1ccc(S(=O)(=O)Nc2nccs2)cc1 | inactive
CNCCc1ccccn1 | inactive
CN1CCC(OC(c2ccccc2)c2ccccc2)CC1 | inactive
